Experimental data: publication PMC7862700, “An all-to-all approach to the identification of sequence-specific readers for epigenetic DNA modifications on cytosine”

Legend:
Experiment in all cases: DAPPL (digital affinity profiling via proximity ligation, sequencing); 10 mM Tris-HCl pH 7.5, 50 mM NaCl, 1 mM DTT, 4% glycerol, room temperature, 30 min; GST-TFs on glutathione beads, 16-mer random dsDNA library, 0.1% formaldehyde crosslink after washing; high values mean tight binding
[1] = target: T1, FEV (Homo sapiens, UniProt Q99581 1-238); settings: protein: recombinant; tags: N-terminal GST; dsDNA, one strand shown
T1 sequence: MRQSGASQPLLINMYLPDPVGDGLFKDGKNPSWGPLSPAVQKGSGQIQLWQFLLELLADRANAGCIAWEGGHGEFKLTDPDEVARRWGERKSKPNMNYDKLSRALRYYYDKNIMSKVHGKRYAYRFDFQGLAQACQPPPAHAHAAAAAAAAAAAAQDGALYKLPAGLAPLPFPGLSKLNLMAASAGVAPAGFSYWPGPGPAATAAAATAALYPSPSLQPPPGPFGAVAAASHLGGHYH
Summary of the method: (§1)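 Binding signal is each hexamer's read frequency for a factor divided by its frequency in the tag-only sample. The factors were GST-fused human transcription factors from yeast, captured on glutathione beads, DNA-barcoded and pooled with that sample. Pools were incubated with 200 nmole of a random double-stranded 16-mer DNA library in Tris/NaCl/DTT/glycerol buffer at room temperature for 30 min, then washed, crosslinked with 0.1% formaldehyde, proximity-ligated with BsaI/T4 ligase (1 h, 37 °C), PCR-amplified and sequenced on an Illumina NextSeq500.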

[2] = target: ETV5 (Homo sapiens, UniProt P41161 1-510); settings: protein: recombinant; tags: N-terminal GST; dsDNA, one strand shown
Summary of the method: as §1

[3] = target: HSF1 (Homo sapiens, UniProt Q00613 1-529); settings: protein: recombinant; tags: N-terminal GST; chain copies: 3; dsDNA, one strand shown
Summary of the method: as §1

[4] = target: T2, SPIC (Homo sapiens, UniProt Q8N5J4 1-248); settings: protein: recombinant; tags: N-terminal GST; dsDNA, one strand shown
T2 sequence: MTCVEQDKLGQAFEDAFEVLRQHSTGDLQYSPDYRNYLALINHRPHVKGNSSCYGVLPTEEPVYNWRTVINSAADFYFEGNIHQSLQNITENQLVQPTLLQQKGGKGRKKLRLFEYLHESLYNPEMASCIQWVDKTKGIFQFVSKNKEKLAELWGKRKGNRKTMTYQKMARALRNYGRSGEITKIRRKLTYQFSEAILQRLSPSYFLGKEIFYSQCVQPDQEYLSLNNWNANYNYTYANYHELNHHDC
Summary of the method: as §1

[5] = target: ELF4 (Homo sapiens, UniProt Q99607 1-663); settings: protein: recombinant; tags: N-terminal GST; dsDNA, one strand shown
Summary of the method: as §1

[6] = target: T3, ELK4 (Homo sapiens, UniProt P28324-2 1-405); settings: protein: recombinant; tags: N-terminal GST; dsDNA, one strand shown
T3 sequence: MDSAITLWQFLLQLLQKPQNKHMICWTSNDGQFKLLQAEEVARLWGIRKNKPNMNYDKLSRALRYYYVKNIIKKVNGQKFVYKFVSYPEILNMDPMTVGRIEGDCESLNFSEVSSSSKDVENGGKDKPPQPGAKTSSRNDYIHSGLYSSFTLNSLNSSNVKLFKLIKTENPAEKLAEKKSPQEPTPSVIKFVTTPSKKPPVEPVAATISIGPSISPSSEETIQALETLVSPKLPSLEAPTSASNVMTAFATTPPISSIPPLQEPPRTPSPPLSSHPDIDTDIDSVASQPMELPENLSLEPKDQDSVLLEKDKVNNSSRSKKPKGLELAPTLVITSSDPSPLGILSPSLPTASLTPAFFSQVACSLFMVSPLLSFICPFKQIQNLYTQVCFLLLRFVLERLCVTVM
Summary of the method: as §1

[7] = target: T4, ETV2 (Homo sapiens, UniProt O00321 1-342); settings: protein: recombinant; tags: N-terminal GST; dsDNA, one strand shown
T4 sequence: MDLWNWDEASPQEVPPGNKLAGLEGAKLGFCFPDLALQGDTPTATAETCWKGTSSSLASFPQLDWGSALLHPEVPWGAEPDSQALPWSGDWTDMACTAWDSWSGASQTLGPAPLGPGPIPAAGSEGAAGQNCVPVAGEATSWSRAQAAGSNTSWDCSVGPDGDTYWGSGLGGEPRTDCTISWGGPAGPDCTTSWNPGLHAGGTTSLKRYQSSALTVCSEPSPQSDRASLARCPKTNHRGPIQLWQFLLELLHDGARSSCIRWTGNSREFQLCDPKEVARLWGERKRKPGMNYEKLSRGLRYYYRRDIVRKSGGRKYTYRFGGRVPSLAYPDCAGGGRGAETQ
Summary of the method: as §1

[8] = target: T5, ELF3 (Homo sapiens, UniProt P78545 1-371); settings: protein: recombinant; tags: N-terminal GST; dsDNA, one strand shown
T5 sequence: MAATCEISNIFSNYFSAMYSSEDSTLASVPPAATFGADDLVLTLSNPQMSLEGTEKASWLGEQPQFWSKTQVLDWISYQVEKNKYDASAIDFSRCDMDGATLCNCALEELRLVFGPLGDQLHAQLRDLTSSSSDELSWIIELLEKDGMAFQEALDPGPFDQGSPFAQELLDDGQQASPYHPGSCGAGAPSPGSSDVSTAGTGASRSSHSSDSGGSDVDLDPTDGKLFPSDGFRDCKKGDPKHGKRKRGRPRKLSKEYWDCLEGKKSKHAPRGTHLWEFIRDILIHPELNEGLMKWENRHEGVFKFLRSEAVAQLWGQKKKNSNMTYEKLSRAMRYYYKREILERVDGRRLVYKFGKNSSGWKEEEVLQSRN
Summary of the method: as §1

[9] = target: CRX (Homo sapiens, UniProt O43186 1-299); settings: protein: recombinant; tags: N-terminal GST; dsDNA, one strand shown
Summary of the method: as §1

[10] = target: ETV1 (Homo sapiens, UniProt P50549 1-477); settings: protein: recombinant; tags: N-terminal GST; dsDNA, one strand shown
Summary of the method: as §1

[11] = target: T6, ERF (Homo sapiens, UniProt P50548 1-548); settings: protein: recombinant; tags: N-terminal GST; dsDNA, one strand shown
T6 sequence: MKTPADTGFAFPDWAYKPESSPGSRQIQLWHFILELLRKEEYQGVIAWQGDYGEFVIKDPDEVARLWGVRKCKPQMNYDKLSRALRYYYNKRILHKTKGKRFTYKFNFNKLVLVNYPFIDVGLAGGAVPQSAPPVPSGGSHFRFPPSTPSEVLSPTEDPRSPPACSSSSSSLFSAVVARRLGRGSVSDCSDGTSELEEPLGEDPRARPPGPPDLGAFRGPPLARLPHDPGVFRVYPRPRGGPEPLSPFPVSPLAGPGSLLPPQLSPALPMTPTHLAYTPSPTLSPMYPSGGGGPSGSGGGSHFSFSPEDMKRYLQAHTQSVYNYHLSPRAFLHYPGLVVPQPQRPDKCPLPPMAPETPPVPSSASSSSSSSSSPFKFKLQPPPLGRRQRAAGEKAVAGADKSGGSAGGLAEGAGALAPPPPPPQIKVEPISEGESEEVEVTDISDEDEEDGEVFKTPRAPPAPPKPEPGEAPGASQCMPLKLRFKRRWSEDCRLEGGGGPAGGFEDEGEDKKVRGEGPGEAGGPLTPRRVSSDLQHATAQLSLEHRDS
Summary of the method: as §1

[12] = target: T7, ETV3L (Homo sapiens, UniProt Q6ZN32 1-361); settings: protein: recombinant; tags: N-terminal GST; dsDNA, one strand shown
T7 sequence: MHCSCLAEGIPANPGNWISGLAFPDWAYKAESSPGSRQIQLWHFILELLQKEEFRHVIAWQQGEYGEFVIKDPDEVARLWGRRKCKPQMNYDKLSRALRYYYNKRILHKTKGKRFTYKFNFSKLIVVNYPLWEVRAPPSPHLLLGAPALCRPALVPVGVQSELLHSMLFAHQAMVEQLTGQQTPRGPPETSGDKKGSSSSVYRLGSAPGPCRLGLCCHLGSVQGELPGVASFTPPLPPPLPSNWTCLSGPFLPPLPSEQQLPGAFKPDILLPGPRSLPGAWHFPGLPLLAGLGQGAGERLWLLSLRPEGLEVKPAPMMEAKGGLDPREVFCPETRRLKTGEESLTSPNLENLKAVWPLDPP
Summary of the method: as §1

[13] = target: T8, ETS2 (Homo sapiens, UniProt P15036 1-469); settings: protein: recombinant; tags: N-terminal GST; dsDNA, one strand shown
T8 sequence: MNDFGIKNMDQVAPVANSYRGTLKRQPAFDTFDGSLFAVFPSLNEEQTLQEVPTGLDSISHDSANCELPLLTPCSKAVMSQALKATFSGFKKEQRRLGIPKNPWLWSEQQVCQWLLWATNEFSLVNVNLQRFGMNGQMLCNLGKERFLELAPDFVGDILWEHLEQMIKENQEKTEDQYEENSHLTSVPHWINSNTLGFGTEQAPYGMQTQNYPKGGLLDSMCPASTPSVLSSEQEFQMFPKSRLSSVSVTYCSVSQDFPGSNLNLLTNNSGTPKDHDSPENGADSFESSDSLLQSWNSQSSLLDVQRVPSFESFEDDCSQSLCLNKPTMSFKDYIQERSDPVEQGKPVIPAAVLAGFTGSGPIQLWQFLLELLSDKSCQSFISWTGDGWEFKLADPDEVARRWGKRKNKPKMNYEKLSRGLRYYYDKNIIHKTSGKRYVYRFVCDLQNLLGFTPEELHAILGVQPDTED
Summary of the method: as §1

[14] = target: T9, SPDEF (Homo sapiens, UniProt O95238 1-335); settings: protein: recombinant; tags: N-terminal GST; dsDNA, one strand shown
T9 sequence: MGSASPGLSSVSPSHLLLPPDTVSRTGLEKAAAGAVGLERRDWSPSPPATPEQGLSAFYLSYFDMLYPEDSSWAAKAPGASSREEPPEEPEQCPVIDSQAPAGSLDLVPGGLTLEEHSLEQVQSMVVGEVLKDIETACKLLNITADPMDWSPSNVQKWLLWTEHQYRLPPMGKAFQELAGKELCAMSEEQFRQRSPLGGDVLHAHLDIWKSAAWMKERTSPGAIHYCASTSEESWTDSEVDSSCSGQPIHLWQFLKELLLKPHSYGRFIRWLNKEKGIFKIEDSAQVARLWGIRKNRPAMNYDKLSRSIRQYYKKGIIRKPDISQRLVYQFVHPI
Summary of the method: as §1

[15] = target: T10, ETV7 (Homo sapiens, UniProt Q9Y603 1-341); settings: protein: recombinant; tags: N-terminal GST; dsDNA, one strand shown
T10 sequence: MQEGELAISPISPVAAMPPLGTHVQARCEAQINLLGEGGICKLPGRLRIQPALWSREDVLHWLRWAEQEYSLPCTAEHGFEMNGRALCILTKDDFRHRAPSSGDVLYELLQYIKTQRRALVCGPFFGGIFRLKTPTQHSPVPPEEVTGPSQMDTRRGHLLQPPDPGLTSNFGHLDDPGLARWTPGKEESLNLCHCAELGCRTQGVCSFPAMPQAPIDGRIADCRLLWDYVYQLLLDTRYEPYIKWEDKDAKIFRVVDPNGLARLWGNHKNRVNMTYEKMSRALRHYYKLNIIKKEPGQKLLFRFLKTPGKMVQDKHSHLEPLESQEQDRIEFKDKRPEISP
Summary of the method: as §1

[16] = target: T11, ELF5 (Homo sapiens, UniProt Q9UKW6-2 1-255); settings: protein: recombinant; tags: N-terminal GST; dsDNA, one strand shown
T11 sequence: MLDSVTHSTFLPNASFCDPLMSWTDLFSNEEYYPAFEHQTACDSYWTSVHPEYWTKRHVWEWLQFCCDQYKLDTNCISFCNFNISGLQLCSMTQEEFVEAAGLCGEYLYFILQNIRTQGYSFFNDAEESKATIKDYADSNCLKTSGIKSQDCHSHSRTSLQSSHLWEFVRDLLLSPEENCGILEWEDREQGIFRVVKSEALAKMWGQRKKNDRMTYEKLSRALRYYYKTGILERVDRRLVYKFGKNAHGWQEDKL
Summary of the method: as §1

[17] = target: T12, ETV3 (Homo sapiens, UniProt P41162-2 1-143); settings: protein: recombinant; tags: N-terminal GST; dsDNA, one strand shown
T12 sequence: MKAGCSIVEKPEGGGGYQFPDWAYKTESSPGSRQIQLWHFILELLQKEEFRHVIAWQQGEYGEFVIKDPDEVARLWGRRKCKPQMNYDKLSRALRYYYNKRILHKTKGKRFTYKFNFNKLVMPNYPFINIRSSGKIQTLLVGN
Summary of the method: as §1

[18] = target: ETV6 (Homo sapiens, UniProt P41212 1-452); settings: protein: recombinant; tags: N-terminal GST; dsDNA, one strand shown
Summary of the method: as §1

Sequence of ETV5 (P41161 whole entry): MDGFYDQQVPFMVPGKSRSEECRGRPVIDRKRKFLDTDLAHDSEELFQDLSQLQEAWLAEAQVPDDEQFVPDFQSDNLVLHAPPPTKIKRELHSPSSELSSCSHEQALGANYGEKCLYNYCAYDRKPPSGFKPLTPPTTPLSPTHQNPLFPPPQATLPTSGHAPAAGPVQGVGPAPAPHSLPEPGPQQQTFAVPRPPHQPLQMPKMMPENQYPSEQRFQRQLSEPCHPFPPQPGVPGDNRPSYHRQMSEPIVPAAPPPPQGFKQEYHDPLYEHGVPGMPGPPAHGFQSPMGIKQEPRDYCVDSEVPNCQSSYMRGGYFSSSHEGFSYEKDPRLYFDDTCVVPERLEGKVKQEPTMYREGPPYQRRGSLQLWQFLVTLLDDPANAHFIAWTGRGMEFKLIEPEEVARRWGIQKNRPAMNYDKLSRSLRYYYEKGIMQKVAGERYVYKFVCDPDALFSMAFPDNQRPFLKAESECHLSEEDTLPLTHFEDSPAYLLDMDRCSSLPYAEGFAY
Sequence of HSF1 (Q00613 whole entry): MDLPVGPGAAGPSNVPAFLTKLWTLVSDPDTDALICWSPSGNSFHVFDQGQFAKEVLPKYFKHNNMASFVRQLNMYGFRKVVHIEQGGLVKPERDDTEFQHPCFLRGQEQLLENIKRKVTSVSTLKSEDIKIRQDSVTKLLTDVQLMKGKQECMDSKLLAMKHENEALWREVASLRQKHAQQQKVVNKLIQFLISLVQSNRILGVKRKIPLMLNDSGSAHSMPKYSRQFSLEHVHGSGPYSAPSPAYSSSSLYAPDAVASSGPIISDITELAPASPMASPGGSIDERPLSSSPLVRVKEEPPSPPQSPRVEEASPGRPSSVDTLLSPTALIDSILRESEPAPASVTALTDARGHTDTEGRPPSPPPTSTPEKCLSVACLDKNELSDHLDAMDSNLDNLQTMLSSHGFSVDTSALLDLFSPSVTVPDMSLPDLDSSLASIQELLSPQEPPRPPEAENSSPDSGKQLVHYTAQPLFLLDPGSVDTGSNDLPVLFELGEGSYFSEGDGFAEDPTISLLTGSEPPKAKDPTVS
Sequence of ETV6 (P41212 whole entry): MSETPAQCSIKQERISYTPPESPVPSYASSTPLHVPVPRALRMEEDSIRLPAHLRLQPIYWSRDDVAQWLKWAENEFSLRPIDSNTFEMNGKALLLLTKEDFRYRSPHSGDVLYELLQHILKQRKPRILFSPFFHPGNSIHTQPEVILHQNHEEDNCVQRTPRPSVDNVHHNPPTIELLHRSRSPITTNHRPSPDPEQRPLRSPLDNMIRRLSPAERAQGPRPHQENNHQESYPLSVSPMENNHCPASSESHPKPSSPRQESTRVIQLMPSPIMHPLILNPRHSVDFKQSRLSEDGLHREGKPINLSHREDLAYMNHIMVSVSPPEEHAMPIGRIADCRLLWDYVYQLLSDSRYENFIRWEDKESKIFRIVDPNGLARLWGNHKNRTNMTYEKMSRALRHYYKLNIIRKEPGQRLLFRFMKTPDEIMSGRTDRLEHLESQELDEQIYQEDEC
Sequence of ETV1 (P50549 whole entry): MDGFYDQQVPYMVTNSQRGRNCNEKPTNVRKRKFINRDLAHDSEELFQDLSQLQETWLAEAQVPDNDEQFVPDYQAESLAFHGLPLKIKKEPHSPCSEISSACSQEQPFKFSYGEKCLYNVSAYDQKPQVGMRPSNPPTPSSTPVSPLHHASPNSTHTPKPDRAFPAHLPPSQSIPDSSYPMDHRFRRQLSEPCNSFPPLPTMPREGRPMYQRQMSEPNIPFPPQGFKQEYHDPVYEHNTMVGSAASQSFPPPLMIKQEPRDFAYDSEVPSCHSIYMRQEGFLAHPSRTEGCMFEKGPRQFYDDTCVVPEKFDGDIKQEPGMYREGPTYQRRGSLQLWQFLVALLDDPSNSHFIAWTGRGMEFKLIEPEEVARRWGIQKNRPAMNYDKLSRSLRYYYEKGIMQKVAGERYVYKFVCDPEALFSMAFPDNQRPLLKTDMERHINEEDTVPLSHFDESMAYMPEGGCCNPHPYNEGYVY
Sequence of CRX (O43186 whole entry): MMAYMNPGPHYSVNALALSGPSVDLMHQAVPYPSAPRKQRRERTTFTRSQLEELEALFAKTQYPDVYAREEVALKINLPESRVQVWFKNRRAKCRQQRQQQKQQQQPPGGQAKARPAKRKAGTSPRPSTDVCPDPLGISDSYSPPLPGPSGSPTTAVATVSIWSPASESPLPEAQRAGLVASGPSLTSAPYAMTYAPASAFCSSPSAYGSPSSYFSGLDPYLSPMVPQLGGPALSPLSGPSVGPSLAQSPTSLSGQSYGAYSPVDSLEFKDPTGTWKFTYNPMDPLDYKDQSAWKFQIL
Sequence of ELF4 (Q99607 whole entry): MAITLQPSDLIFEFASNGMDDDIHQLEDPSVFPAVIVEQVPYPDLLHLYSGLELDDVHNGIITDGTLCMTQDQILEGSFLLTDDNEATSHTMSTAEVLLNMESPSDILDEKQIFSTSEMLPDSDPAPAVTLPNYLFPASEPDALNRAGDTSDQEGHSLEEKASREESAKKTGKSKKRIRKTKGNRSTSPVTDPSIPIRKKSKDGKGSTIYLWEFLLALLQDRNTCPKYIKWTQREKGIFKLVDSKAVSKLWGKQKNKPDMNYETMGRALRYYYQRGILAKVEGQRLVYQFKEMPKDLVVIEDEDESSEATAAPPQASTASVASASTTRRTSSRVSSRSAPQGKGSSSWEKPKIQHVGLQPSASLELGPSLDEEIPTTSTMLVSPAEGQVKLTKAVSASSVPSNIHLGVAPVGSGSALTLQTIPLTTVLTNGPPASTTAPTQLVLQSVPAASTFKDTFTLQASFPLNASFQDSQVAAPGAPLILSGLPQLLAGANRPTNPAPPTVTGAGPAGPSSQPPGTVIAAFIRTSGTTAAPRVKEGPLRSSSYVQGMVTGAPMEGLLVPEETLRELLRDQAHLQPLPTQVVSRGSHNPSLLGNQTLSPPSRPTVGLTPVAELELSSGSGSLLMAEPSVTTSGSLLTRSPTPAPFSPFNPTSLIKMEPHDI

Question: How did the binding signal [1] turn out when AAGCTT was run?
Answer: Its binding signal is 1.16 fold enrichment (6-mer frequency, TF over GST control).

Question: And the binding signal [2]?
Answer: The binding signal was 1.25 fold enrichment (6-mer frequency, TF over GST control).

Question: And the binding signal [3]?
Answer: The binding signal was 1.84 fold enrichment (6-mer frequency, TF over GST control).

Question: And the binding signal [4]?
Answer: The binding signal was 1.24 fold enrichment (6-mer frequency, TF over GST control).

Question: And the binding signal [5]?
Answer: Its binding signal is 1.25 fold enrichment (6-mer frequency, TF over GST control).

Question: And the binding signal [6]?
Answer: Its binding signal is 1.39 fold enrichment (6-mer frequency, TF over GST control).

Question: What about the binding signal [7] of the same sequence?
Answer: Its binding signal is 1.31 fold enrichment (6-mer frequency, TF over GST control).

Question: What about the binding signal [8] of the same sequence?
Answer: Its binding signal is 1.29 fold enrichment (6-mer frequency, TF over GST control).

Question: And the binding signal [9]?
Answer: Its binding signal is 2.33 fold enrichment (6-mer frequency, TF over GST control).

Question: What about the binding signal [10] of the same sequence?
Answer: The binding signal was 1.31 fold enrichment (6-mer frequency, TF over GST control).

Question: What about the binding signal [11] of the same sequence?
Answer: Its binding signal is 1.29 fold enrichment (6-mer frequency, TF over GST control).

Question: And the binding signal [12]?
Answer: The binding signal was 1.31 fold enrichment (6-mer frequency, TF over GST control).

Question: And the binding signal [13]?
Answer: Its binding signal is 1.19 fold enrichment (6-mer frequency, TF over GST control).

Question: What about the binding signal [14] of the same sequence?
Answer: The binding signal was 1.14 fold enrichment (6-mer frequency, TF over GST control).

Question: And the binding signal [15]?
Answer: The binding signal was 1.38 fold enrichment (6-mer frequency, TF over GST control).

Question: What about the binding signal [16] of the same sequence?
Answer: The binding signal was 1.31 fold enrichment (6-mer frequency, TF over GST control).

Question: And the binding signal [17]?
Answer: Its binding signal is 1.2 fold enrichment (6-mer frequency, TF over GST control).

Question: What about the binding signal [18] of the same sequence?
Answer: Its binding signal is 1.3 fold enrichment (6-mer frequency, TF over GST control).
